The list is not random: actives were taken first. Their share in the collection is about 7.3%.
HCMV antiviral = blocks human cytomegalovirus replication; activity change, negative = inhibition, % at 57.5 µM; actives 4.5% (n = 410,000); AID 1259415; HFF cells, HCMV-luciferase reporter, 72 h; active compounds read low; in the data active = activity change below about -60%; inconclusive = no clear call, values can overlap the other calls; inactive = above about -39%
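Steps: HFFs plated, 16 h 37C; compounds added; HCMV-luciferase added to MOI 1 PFU/cell; 72 h 37C; OneGlo reagent, 5 min room temperature; luminescence read, normalized to controls.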
Vaccinia Venus = vaccinia inhibition (Venus reporter); Vaccinia virus Venus reporter expression, fluorescence; Potency, µM (titrated, usually from 36.5 µM), without a hit: top-dose activity change, negative = inhibition, actives largely listed as inhibitors; actives 0.46% (n = 330,000); AID 720580; calls by dose curve; tested in A549 cells; also: potency is read from the fitted curve at half-maximal effect; nearly all actives have a fitted effect of over 30% in size
Vaccinia mCherry = vaccinia inhibition (mCherry reporter); AID 720579; Vaccinia virus mCherry reporter infection, fluorescence; Potency, µM (titrated, usually from 36.5 µM), without a hit: at the highest dose activity change, negative = inhibition, hits mostly inhibitors; actives 0.63% (n = 310,000); calls by dose curve; tested in A549 cells; also: potency is read from the fitted curve at half-maximal effect; nearly all actives have a fitted effect of over 35% in size
HCV inh = blocks hepatitis C virus; Huh7.5.1 HCVcc-Cre infection, luciferase reporter, 44 h; actives 3.4% (n = 340,000); Potency, µM (doses to about 41.8 µM), for the others: at the top dose activity change, negative = inhibition, usual class: inhibitors; active = well fitted inhibition curve with a large enough effect; inconclusive = small, poorly fitted or top-dose-only effect, or another doubt; inactive = no such curve, though single readings can be large or run the other way; also: potency is read from the fitted curve at half-maximal effect
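Luciferase read-out (15 sec integration) after a 15 min room-temperature substrate step quantifies HCVcc-Cre infection. Cells, 1,000 per well, had compound added 4 h post-plating, then virus at ~0.5 moi, and were cultured 44 h.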
FMDV inh = blocks foot and mouth disease virus; actives 1.2% (n = 410,000); FMDV antiviral cell-based qHTS; Potency, µM (series often up to 57.9 µM), for inactives: at the highest dose activity change, negative = inhibition, hits mostly inhibitors; calls by dose curve; tested in HEK293T cells; also: read-out not given here; potency is read from the fitted curve at half-maximal effect; nearly all actives have a fitted effect of over 45% in size
* = called active by the depositor; i = inactive; ? = inconclusive; . = no result shown. % is scaled to controls: 0 for no effect and ±100 for the full control effect.

SMILES	HCMV antiviral	Vaccinia Venus	Vaccinia mCherry	HCV inh	FMDV inh
Cc1ccc(NC(=S)c2nc3ccccc3[nH]2)c(C)c1	49.6	-27.6%	?	-14.6%	-52.3%
COc1cc(NC(=O)c2ccc([N+](=O)[O-])o2)ccc1NC(=O)c1cccs1	-4.4	10µM*	10µM*	?	-6.8%
CC(=O)N(/N=C/c1ccc([N+](=O)[O-])o1)c1nc2ccccc2c(=O)n1-c1ccccc1	-63.7*	.	.	-24.4%	-2.5%
COc1cccc(NC(=O)CSc2nc3ccccc3cc2Cc2ccccc2)c1	-18.4	16.2%	10.4%	-10.6%	.
Cc1cc(Br)cnc1NC(=S)Nc1ccc(F)cc1F	-25.2	-5.3%	-16.7%	10µM*	8.1%
O=C(c1cc(C2CC2)nn1-c1ccccc1)N1CCN(Cc2ccccc2F)CC1	-10.3	-15.2%	i	4.5%	-10.1%
Cc1ccc(OCC(=O)c2cc(C)n(-c3ccccc3)c2C)c([N+](=O)[O-])n1	-98.6*	-7.9%	-11.9%	?	?
Cc1ccc(C)n1-n1c(C)nc2scc(-c3ccccc3)c2c1=O	56.2	.	.	?	-10.5%
CC(C)Oc1ccc(CNC(=O)c2cnc3sc(N4CCCCCC4)nn3c2=O)cc1	-4.6	-9.3%	-9.8%	.	-12.3%
Cc1ccc(C)c(S(=O)(=O)NCCN2CCOCC2)c1	.	.	.	7.3%	68.4%
O=C(N/N=C\c1ccc(CNS(=O)(=O)c2ccc(Cl)cc2)o1)C(=O)Nc1ccc(Oc2ccccc2)cc1	-99.4*	2.2%	-11.8%	12.6µM*	3.4%
CN(C)CCCNC(=O)C[C@H]1C[C@H](C(=O)N2CCCCC2)[C@@]2(C)c3[nH]c4cc(-c5ccco5)ccc4c3CCN2C1=O	-38.7	-14.4%	?	?	-9.8%
Cc1cc(NC(=O)COC(=O)C2CSC3(C)CCC(=O)N23)ccc1Br (stereo not drawn)	24.2	-16.2%	-5.4%	-23.1%	-17.1%
O=S(=O)(c1ccccc1Cl)N1CCN(c2nc(-c3cccs3)nc3ccccc23)CC1	.	-18.6%	-21.1%	.	.
CN(C)c1ccc(CNC(=O)C2CCN(Cc3cc4ccccc4n3Cc3ccccc3)CC2)cc1	9.3	-21.9%	-15.6%	.	-19.5%
O=C(NC1c2ccccc2-c2ccccc21)N1CCCCC1	-19.3	?	7.08µM*	17.8%	-2.1%
O=C(N/N=C/c1cccnc1)c1ccccc1OCc1cccc(Br)c1	?	-2.2%	2.4%	?	?
O=S(=O)(Nc1cccc(-c2cn3cccnc3n2)c1)c1ccc(-c2ccccc2)cc1	-76.7*	-12.6%	.	4.47µM*	0.0%
O=C(CSc1nnc(-c2cc3ccccc3cc2O)n1Cc1ccco1)c1ccc(F)cc1	?	.	.	15.8µM*	-13.9%
CC(=O)c1ccc(NS(=O)(=O)Cc2ccc(Cl)cc2)cc1	70.3	.	.	-8.0%	34.1%
CCOc1ccc(-c2cc(-c3nc(-c4cc(OC)c(OC)c(OC)c4)no3)[nH]n2)cc1	-8.6	-7.8%	-14.1%	.	0.0%
CCCCN(CC)CCCNC(=O)c1sc2nc(C)cc(C)c2c1-n1cccc1	18.1	-4.9%	-17.7%	.	-14.2%
COc1cc(NC(=O)c2cccs2)ccc1NC(=O)Cc1ccccc1	12.8	-19.2%	-18.1%	?	1.4%
Cc1ccc(C(C(=O)NCc2ccco2)N(C(=O)CNC(=O)c2cccs2)c2c(C)cccc2C)cc1 (stereo not drawn)	?	-14.0%	i	0.0%	23.3%
Cc1ccc2c(c1)CCC2=O	.	-13.8%	i	.	.
SMILES	HCMV antiviral	Vaccinia Venus	Vaccinia mCherry	HCV inh	FMDV inh
CN1C[C@@H]2C[C@@H](C3=Cc4cc(Cl)ccc4OC3)N3CCC[C@@]23C1=O	-35.3	-15.7%	-19.0%	?	-11.0%
Cc1ccnc(NC(=O)c2cccc(S(=O)(=O)N3CCN(c4ccc(F)cc4)CC3)c2)c1	-23.7	-23.3%	-27.8%	10µM*	-18.6%
OC(COC1CCCCC1)CN1CCN(c2ccccc2)CC1 (stereo not drawn)	10.4	.	.	1.0%	-8.7%
O=C1NC(=O)C(=Cc2ccc(-c3ccccc3[N+](=O)[O-])o2)C(=O)N1	-1.6	-16.6%	i	30.9%	35.5µM*
O=C1c2ccccc2C(=O)N1Nc1ccccc1	4.3	16.6%	-8.6%	31.5%	0.0%
CCN1CCN(c2ccc(NC(=O)c3ccc(OC)c(S(=O)(=O)N4CCCC4)c3)cc2)CC1	-19.4	.	.	-9.1%	-17.7%
CCN(CC)c1ccc(NC(=O)c2ccc3c(c2)OCO3)c(C)c1	-18.6	-12.9%	?	11.2µM*	14.2%

Compound activity from PubChem BioAssay.
